For orientation: AC50 means the concentration at which the activity in the assay is half-maximal.

Calls of active or inactive are those of the source. Rule for the calls: active = hit-call score of the fitted dose curve at least 0.9, where 1 is the maximum; inactive = score below 0.9.

A short description of test [1]: BSK_4H_SRB: Viability Assessment in the BioMAP Diversity Plus: 4H Assay (AID 2283027).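 Note: cells exposed to compound for 24 h before staining.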 The following applies: primary human endothelial cells (HUVEC). The method, boiled down:
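HUVEC, 24 h post-dose; 10% TCA fix, 0.1% SRB stain, A560 nm. Total protein = overt cytotoxicity, parallel to biomarker read. Bidirectional fit vs DMSO baseline.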

Test [2] can be described thus: BSK_BE3C_SRB: Viability Assessment in the BioMAP Diversity Plus: BE3C Assay (AID 2283028). To be noted: primary human bronchial epithelial cells. The method, boiled down:
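Primary human bronchial epithelium; chemical dosing, 24 h; 10% TCA fix, 0.1% SRB stain, A560; bidirectional fit vs DMSO baseline.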

Read-out in test [3]: Thrombomodulin, THBD (gene 7056)
The test can be described thus: BSK_3C_Thrombomodulin: BioMAP Diversity Plus: 3C Assay for Thrombomodulin Biomarker Activity (AID 2283029). To be noted: primary human endothelial cells (HUVEC); actives raise or lower the signal. The method, boiled down: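 Endothelial cells from umbilical vein are dosed with test chemical and incubated 24 h. Thrombomodulin is then quantified by ELISA, with DMSO serving as negative control and activity baseline.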

Read-out in test [4]: Urokinase-type plasminogen activator receptor (uPAR), PLAUR (gene 5329)
Nature of the test: BSK_4H_uPAR: BioMAP Diversity Plus: 4H Assay for Urokinase-type plasminogen activator receptor (uPAR) Biomarker Activity (AID 2283030). The following applies: primary human endothelial cells (HUVEC); actives raise or lower the signal. The method, boiled down:
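HUVEC, 24 h post-dose; uPAR by ELISA; bidirectional fit vs DMSO baseline.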

Read-out in test [5]: Vascular endothelial growth factor receptor 2 (Homo sapiens) (UniProt P35968)
The test can be described thus: BSK_4H_VEGFRII: BioMAP Diversity Plus: 4H Assay for Vascular endothelial growth factor receptor 2 (VEGFR2) Biomarker Activity (AID 2283031). To be noted: primary human endothelial cells (HUVEC); actives raise or lower the signal. The method, boiled down:
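HUVEC (human primary), 4H system; 24 h post-dose; VEGFRII by ELISA; bidirectional curve fit vs DMSO baseline; gain or loss of signal scored.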

Read-out in test [6]: Vascular cell adhesion molecule 1 (VCAM1), VCAM1 (gene 7412)
The test can be described thus: BSK_4H_VCAM1: BioMAP Diversity Plus: 4H Assay for Vascular cell adhesion molecule 1 (VCAM1) Biomarker Activity (AID 2283033).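 For outcome: cell-surface VCAM-1 protein measured by ELISA.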 The following applies: primary human endothelial cells (HUVEC); actives raise or lower the signal. The method, boiled down:
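Chemicals are added to primary human umbilical vein endothelial cells. After 24 h, VCAM-1 levels are measured by ELISA. Values come from bidirectional fitting referenced to DMSO.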

Read-out in test [7]: Interferon-gamma inducible Protein 10 (IP10), CXCL10 (gene 3627)
Nature of the test: BSK_BE3C_IP10: BioMAP Diversity Plus: BE3C Assay for Interferon-gamma inducible Protein 10 (IP10) Biomarker Activity (AID 2283034). To be noted: primary human bronchial epithelial cells; actives raise or lower the signal. The method, boiled down:
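IP-10 quantified by ELISA serves as the endpoint. Cells: primary human bronchial epithelium, read 24 h after compound addition. Activity is derived by bidirectional fitting with DMSO as negative control.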

Read-out in test [8]: Monokine induced gamma interferon (MIG), CXCL9 (gene 4283)
Nature of the test: BSK_BE3C_MIG: BioMAP Diversity Plus: BE3C Assay for Monokine induced gamma interferon (MIG) Biomarker Activity (AID 2283035). The following applies: primary human bronchial epithelial cells; actives raise or lower the signal. The method, boiled down: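 Dose cells (human primary bronchial epithelial), incubate 24 h, quantify MIG by ELISA, then fit concentration–response in both directions relative to DMSO control.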

Read-out in test [9]: Transforming growth factor beta 1 (TGFb1), TGFB1 (gene 7040)
The test can be described thus: BSK_BE3C_TGFb1: BioMAP Diversity Plus: BE3C Assay for Transforming growth factor beta 1 (TGFb1) Biomarker Activity (AID 2283036;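 note: TGF-b1 protein level measured by ELISA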). To be noted: primary human bronchial epithelial cells; actives raise or lower the signal. The method, boiled down: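 Bronchial epithelial primary cells are treated with test chemical, then TGF-b1 is quantified by ELISA after 24 hours. Values derive from bidirectional fitting against DMSO, with cytotoxicity checked by SRB staining in parallel cultures.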

Read-out in test [10]: Plasminogen activator inhibitor-1 (PAI1), SERPINE1 (gene 5054)
Nature of the test: BSK_BE3C_PAI1: BioMAP Diversity Plus: BE3C Assay for Plasminogen activator inhibitor-1 (PAI1) Biomarker Activity (AID 2283037). The following applies: primary human bronchial epithelial cells; actives raise or lower the signal. The method, boiled down: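 Values derive from bidirectional fitting against DMSO baseline of PAI-1 levels, measured by ELISA in human bronchial epithelial cells 24 h after compound addition.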

Read-out in test [11]: urokinase plasminogen activator (uPA), PLAU (gene 5328)
The test can be described thus: BSK_BE3C_uPA: BioMAP Diversity Plus: BE3C Assay for urokinase plasminogen activator (uPA) Biomarker Activity (AID 2283038).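 Note: uPA protein level quantified by ELISA in cell cultures; uPA read one day after compound addition.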 The following applies: primary human bronchial epithelial cells; actives raise or lower the signal. The method, boiled down: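 ELISA read-out of uPA in human lung primary bronchial epithelial cultures, 24 h post-dosing. Gain or loss of signal fitted bidirectionally relative to DMSO baseline; cytotoxicity checked in parallel cultures via SRB total protein stain.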

Read-out in test [12]: Urokinase-type plasminogen activator receptor (uPAR), PLAUR (gene 5329)
Nature of the test: BSK_BE3C_uPAR: BioMAP Diversity Plus: BE3C Assay for Urokinase-type plasminogen activator receptor (uPAR) Biomarker Activity (AID 2283039).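 Note: uPAR protein level measured by ELISA on the cells; cells exposed to compound for one day before measurement.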 The following applies: primary human bronchial epithelial cells; actives raise or lower the signal. The method, boiled down: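 Steps: dose human primary bronchial epithelial cells, incubate 24 h, measure uPAR by ELISA, then fit gain- or loss-of-signal response bidirectionally relative to DMSO.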

Read-out in test [13]: Interleukin-6 (IL6), IL6 (gene 3569)
Nature of the test: BSK_CASM3C_IL6: BioMAP Diversity Plus: CASM3C Assay for Interleukin-6 (IL6) Biomarker Activity for (AID 2283040). To be noted: primary human coronary artery smooth muscle cells; actives raise or lower the signal.

Read-out in test [14]: Tissue plasminogen activator (tPA), PLAT (gene 5327)
The test can be described thus: BSK_BE3C_tPA: BioMAP Diversity Plus: BE3C Assay for Tissue plasminogen activator (tPA) Biomarker Activity (AID 2283041).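 Note: tPA level quantified by ELISA one day after compound addition.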 To be noted: primary human bronchial epithelial cells; actives raise or lower the signal. The method, boiled down: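 Gain- or loss-of-signal in tPA, measured by ELISA, derived by bidirectional fitting against DMSO. Cells: human primary bronchial epithelial; read at 24 h after chemical dosing.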

Read-out in test [15]: Interleukin-8 (IL8), CXCL8 (gene 3576)
Nature of the test: BSK_CASM3C_IL8: BioMAP Diversity Plus: CASM3C Assay for Interleukin-8 (IL8) Biomarker Activity (AID 2283042).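 Note: IL-8 protein level quantified by ELISA.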 The following applies: primary human coronary artery smooth muscle cells; actives raise or lower the signal.

Read-out in test [16]: Human Leukocyte Antigen - DR isotype (HLADR), HLA-DRA (gene 3122)
The test can be described thus: BSK_CASM3C_HLADR: BioMAP Diversity Plus: CASM3C Assay for Human Leukocyte Antigen - DR isotype (HLADR) Biomarker Activity (AID 2283043).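 Note: cell-surface HLA-DR protein level quantified by ELISA.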 To be noted: primary human coronary artery smooth muscle cells; actives raise or lower the signal.

Read-out in test [17]: Macrophage colony-stimulating factor (MCSF), CSF1 (gene 1435)
Nature of the test: BSK_CASM3C_MCSF: BioMAP Diversity Plus: CASM3C Assay for Macrophage colony-stimulating factor (MCSF) Biomarker Activity (AID 2283044).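 Note: M-CSF protein amount quantified by ELISA after 24 h exposure.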 The following applies: primary human coronary artery smooth muscle cells; actives raise or lower the signal.

Read-out in test [18]: Low-density lipoprotein receptor (LDLR), LDLR (gene 3949)
The test can be described thus: BSK_CASM3C_LDLR: BioMAP Diversity Plus: CASM3C Assay for Low-density lipoprotein receptor (LDLR) Biomarker Activity (AID 2283045).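 Note: LDLR protein level on the cell surface quantified by ELISA.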 The following applies: primary human coronary artery smooth muscle cells; actives raise or lower the signal.

Read-out in test [19]: Monocyte Chemoattractant Protein-1 (MCP1), CCL2 (gene 6347)
Nature of the test: BSK_CASM3C_MCP1: BioMAP Diversity Plus: CASM3C Assay for Monocyte Chemoattractant Protein-1 (MCP1) Biomarker Activity (AID 2283046).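 Note: MCP-1 level quantified by ELISA 24 h after dosing.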 To be noted: primary human coronary artery smooth muscle cells; actives raise or lower the signal.

Read-out in test [20]: Human Leukocyte Antigen - DR isotype (HLADR), HLA-DRA (gene 3122)
The test can be described thus: BSK_BE3C_HLADR: BioMAP Diversity Plus: BE3C Assay for Human Leukocyte Antigen - DR isotype (HLADR) Biomarker Activity (AID 2283032). To be noted: primary human bronchial epithelial cells; actives raise or lower the signal. The method, boiled down: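 Chemicals are dosed onto BE3C bronchial epithelial cultures of human origin and left 24 h. HLA-DR is then measured by ELISA, and the endpoint is fitted in both directions using DMSO as the activity baseline.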

For the compound `CCCCCCCCCCCCCCCCO`, the outcome in test [1], in test [2], in test [3], in test [4], in test [5] and in test [6] was inactive. Besides, the result in test [7], in test [8], in [9], in test [10], in test [11] and in [12] was inactive. For the same compound, the outcome in test [13], in test [14], in test [15], in test [16], in test [17] and in test [18] was inactive. Also, in test [19], the result was inactive.
As to `C/C=C/C=C/C(=O)O`, the outcome in [1], in [2], in [3], in [4], in test [20] and in test [6] was inactive. In addition, the result in test [7], in test [8], in test [9], in [10], in test [11] and in test [12] was inactive. For the same compound, the result in [13], in [14], in test [15], in [16], in test [17] and in test [18] was inactive. Moreover, the result in [19] was inactive.
Regarding `Cc1cc(SC2=C(O)C[C@@](CCc3ccc(N)cc3)(C(C)C)OC2=O)c(C(C)(C)C)cc1CO`, the result in test [1], in test [2], in test [3], in test [4], in [5] and in [6] was inactive. In addition, the result in test [7], in test [8], in test [9], in test [10], in [11] and in [12] was inactive. For the same compound, the outcome in test [13], in test [14], in test [15], in test [16], in test [17] and in test [18] was inactive. Moreover, the outcome in [19] was inactive.
As to `CCCCCCCC(=O)OC`, the result in [1], in [2], in test [3], in test [4], in test [5] and in test [6] was inactive. In addition, the outcome in [7], in test [8], in test [9], in test [10], in [11] and in [12] was inactive. For the same compound, the result in test [13], in [14], in test [15], in test [16], in test [17] and in [18] was inactive. Besides, in [19], the outcome was inactive.
Turning to `O=C1OC(c2ccc(O)cc2)(c2ccc(O)cc2)c2ccccc21`, the outcome in test [2], in [3], in test [5], in test [9], in test [10] and in [11] was inactive. Also, the outcome in test [12], in test [13], in test [14], in test [16], in test [17] and in test [18] was inactive. For the same compound, the outcome in [19] was inactive. Also, the AC50 in test [4] was 14.3 µM (active); in test [20] it was 0.379 µM (active); in [6], 30.8 µM (active); in test [8], 7.79 µM (active).
For `COC(=O)CCCC(=O)OC`, the outcome in test [1], in test [2], in test [3], in test [4], in test [5] and in test [6] was inactive. Also, the outcome in test [7], in test [8], in test [9], in test [10], in test [11] and in test [12] was inactive. The outcome in test [13], in test [14], in test [15], in test [16], in test [17] and in test [18] was inactive. Besides, in test [19], the result was inactive.
For `Cn1cnc2c1c(=O)[nH]c(=O)n2C`, the result in [1], in test [2], in [3], in test [4], in test [5] and in test [6] was inactive. In addition, the outcome in test [7], in test [8], in [9], in test [10], in test [11] and in [12] was inactive. For the same compound, the outcome in test [13], in test [14], in test [15], in [16], in test [17] and in test [18] was inactive. Besides, in test [19], the result was inactive.
